# Test results taken from PubChem BioAssay.
# Activity calls are given as the source filed them. Unless noted, no rule for the calls is given here.
# Assays:
# [1] = tested on: Wnt5a (protein binding on small-molecule microarray); experiment: Wnt5a binders on small-molecule microarray, primary screen, biophysical, 635/667 nm fluorescence (AID 1142); details: 635 nm fluorescence, higher = more signal;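 also: fluorescence read at 667 nm with signal to noise per printed feature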
# [2] = cell viability in Huh7 cells, primary screen, cytotoxicity control for HCV replication inhibitor project, CellTiter-Glo luminescence, basal, 48 h (AID 1143); details: Huh7 HCV replicon, higher = more signal, called active from +8 up or from −8 down;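 also: Huh7 hepatoma cells carrying a hepatitis C replication reporter with no stimulus; test concentration not given here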
# [3] = P. aeruginosa biofilm formation inhibitors, primary screen, PAO1 strain, BacTiter-Glo luminescence, LB-PBS (AID 1144); details: 12 h, higher = more signal
# [4] = CREB reporter modulators without forskolin, primary screen, cell-based, PC12, CRE-LacZ reporter, unstimulated (AID 1145); details: no forskolin, luminescence, 4.5 h, higher = more signal, called active from +8 up or from −8 down
# [5] = CREB reporter modulators under forskolin, primary screen, cell-based, PC12, CRE-LacZ reporter, forskolin-stimulated (AID 1146); details: luminescence, 4.5 h, higher = more signal, called active from +8 up or from −8 down;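 also: PC12 cells with 6xCRE LacZ reporter stimulated by forskolin 10 µM; beta-galactosidase reporter signal reflecting CREB driven transcription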
# [6] = molecular target: Streptavidin (Streptomyces avidinii) (UniProt P22629); experiment: streptavidin binders on small-molecule microarray, primary screen, artefact control for SMM compound annotation, biophysical, 635/667 nm fluorescence (AID 1147); details: streptavidin binding, higher = more signal;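 also: signal reflects streptavidin binding to arrayed compounds as a control protein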
# Sequence of Streptavidin (Streptomyces avidinii) (P22629 whole entry, looked up): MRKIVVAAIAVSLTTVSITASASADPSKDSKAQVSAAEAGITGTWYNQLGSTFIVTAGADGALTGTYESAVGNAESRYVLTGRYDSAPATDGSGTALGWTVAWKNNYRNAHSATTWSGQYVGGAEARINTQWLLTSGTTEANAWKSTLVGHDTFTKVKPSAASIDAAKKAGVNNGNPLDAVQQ
# [7] = small-molecule binders of probe aInhba, primary screen, biochemical, small-molecule microarray, 635/667 nm fluorescence (AID 1148); details: higher = more signal;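 also: score merges 667nm spot fluorescence with signal-to-noise for antibody binding to printed compounds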
# Torsin-1A (Homo sapiens) [8] = molecular target: Torsin-1A (Homo sapiens) (UniProt O14656); experiment: torsin A binders from cell lysate, primary screen, small-molecule microarray, wild-type, 635/667 nm (AID 1149); details: COS7 hTOR1A-WT lysate, 635 nm fluorescence, higher = more signal
# Sequence of Torsin-1A (Homo sapiens) (O14656 whole entry, looked up): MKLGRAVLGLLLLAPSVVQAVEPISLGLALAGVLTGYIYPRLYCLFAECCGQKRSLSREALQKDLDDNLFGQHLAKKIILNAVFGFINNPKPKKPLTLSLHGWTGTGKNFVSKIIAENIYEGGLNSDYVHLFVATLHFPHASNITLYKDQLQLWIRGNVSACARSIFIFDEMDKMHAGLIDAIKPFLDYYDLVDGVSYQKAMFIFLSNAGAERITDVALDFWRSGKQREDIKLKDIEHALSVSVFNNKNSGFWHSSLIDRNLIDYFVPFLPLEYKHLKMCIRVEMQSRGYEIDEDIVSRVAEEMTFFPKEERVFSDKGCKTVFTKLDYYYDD
# Torsin-1A (Homo sapiens) [9] = molecular target: Torsin-1A (Homo sapiens) (UniProt O14656); experiment: small-molecule binders of mutant TOR1A in lysate, primary screen, cell lysate, small-molecule microarray, COS7 lysate, 635/667 nm fluorescence (AID 1150); details: COS7 hTOR1A mutant lysate, 635 nm fluorescence, higher = more signal;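 also: score pools 667 nm emission and signal to noise measuring lysate protein binding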
# [10] = tested on: Sonic hedgehog protein (Shh); experiment: small-molecule binders of Shh protein, primary screen, biochemical, small-molecule microarray, 635/667 nm fluorescence (AID 1151); details: small-molecule microarray binding, 635 nm fluorescence; higher = more signal;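 also: Shh protein binding to compounds spotted on small-molecule microarray slides; score combines spot fluorescence intensity with signal-to-noise across triplicate slides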
# [11] = E. coli DRC41 culture turbidity changes, primary screen, E. coli filamentation inducer project, strain DRC41, OD650, 48 h (AID 1152);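 also: E. coli MC1000 strain DRC41 lacking acrAB efflux pump and sulA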; details: E. coli DRC41 (acrAB sulA), higher = more signal, called active from +8 up or from −8 down
# [12] = small-molecule binders of probe aLefty1, primary screen, biochemical, small-molecule microarray, 635/667 nm fluorescence (AID 1153); details: higher = more signal;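 also: score merges spot fluorescence with signal-to-noise ratio from the scanned slide images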
# [13] = PSAC antagonists in infected red cells, primary screen, cell-based, P. falciparum Indochina, OD700, 1 h (AID 1154); details: P. falciparum Indochina infected RBC osmotic lysis, higher = more signal, called active from +8 up or from −8 down
# [14] = PSAC antagonists in infected red cells, primary screen, cell-based, P. falciparum Indochina, OD700, 2 h (AID 1155);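 also: lysis reports solute entry through the parasite surface anion channel PSAC; channel blockers reduce lysis of infected cells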; details: P. falciparum Indochina infected erythrocytes, osmotic lysis OD700; higher = more signal, called active from +8 up or from −8 down
# [15] = osmotic lysis modulators in infected erythrocytes, primary screen, PSAC antagonist project, cell-based, P. falciparum Indochina, OD700, 3 h (AID 1156); details: higher = more signal, called active from +8 up or from −8 down
# [16] = PSAC antagonists in infected red cells, primary screen, cell-based, P. falciparum Indochina, OD700, 18 h (AID 1157); details: P. falciparum Indochina infected erythrocytes, osmotic lysis OD700, 18 h; higher = more signal, called active from +8 up or from −8 down
# [17] = modulators of S6 phosphorylation in cells, primary screen, cell-based, A549, cytoblot, luminescence, serum-stimulated (AID 1158); details: A549 phospho-S6 cytoblot, 5 h, higher = more signal;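 also: serum-stimulated A549 lung adenocarcinoma cells; signal is phosphorylated S6 detected by cytoblot immunostaining with HRP secondary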
# [18] = molecular target: NADPH oxidase 2 (Homo sapiens) (UniProt P04839); experiment: NOX2-dependent H2O2 signal modulators, primary screen, NOX inhibitor project, cell-based, HEK293-NOX2, PMA-stimulated, Amplex Red fluorescence (AID 1159); details: 45 min, higher = more signal, called active from +8 up or from −8 down; also: test concentration not given here
# Sequence of NADPH oxidase 2 (Homo sapiens) (P04839 whole entry, looked up): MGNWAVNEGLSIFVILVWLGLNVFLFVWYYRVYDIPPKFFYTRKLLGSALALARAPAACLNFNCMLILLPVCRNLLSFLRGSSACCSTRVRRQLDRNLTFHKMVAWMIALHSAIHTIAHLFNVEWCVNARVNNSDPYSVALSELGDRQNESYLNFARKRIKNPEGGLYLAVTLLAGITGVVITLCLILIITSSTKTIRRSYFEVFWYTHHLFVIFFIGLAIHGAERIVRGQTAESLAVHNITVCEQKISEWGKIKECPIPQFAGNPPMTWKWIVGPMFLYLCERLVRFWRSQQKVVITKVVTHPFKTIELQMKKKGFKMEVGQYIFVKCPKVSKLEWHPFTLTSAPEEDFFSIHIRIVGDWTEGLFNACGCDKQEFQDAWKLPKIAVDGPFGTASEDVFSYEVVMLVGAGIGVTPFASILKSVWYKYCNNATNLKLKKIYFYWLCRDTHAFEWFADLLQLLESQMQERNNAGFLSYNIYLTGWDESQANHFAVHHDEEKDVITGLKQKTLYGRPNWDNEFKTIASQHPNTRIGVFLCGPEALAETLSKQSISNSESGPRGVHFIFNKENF
# [19] = molecular target: NADPH oxidase 4 (Homo sapiens) (UniProt Q9NPH5); experiment: NOX4-dependent H2O2 signal modulators, primary screen, NOX inhibitor project, cell-based, HEK293-NOX4, tetracycline-induced, Amplex Red fluorescence (AID 1160); details: 45 min, higher = more signal, called active from +8 up or from −8 down
# Sequence of NADPH oxidase 4 (Homo sapiens) (Q9NPH5 whole entry, looked up): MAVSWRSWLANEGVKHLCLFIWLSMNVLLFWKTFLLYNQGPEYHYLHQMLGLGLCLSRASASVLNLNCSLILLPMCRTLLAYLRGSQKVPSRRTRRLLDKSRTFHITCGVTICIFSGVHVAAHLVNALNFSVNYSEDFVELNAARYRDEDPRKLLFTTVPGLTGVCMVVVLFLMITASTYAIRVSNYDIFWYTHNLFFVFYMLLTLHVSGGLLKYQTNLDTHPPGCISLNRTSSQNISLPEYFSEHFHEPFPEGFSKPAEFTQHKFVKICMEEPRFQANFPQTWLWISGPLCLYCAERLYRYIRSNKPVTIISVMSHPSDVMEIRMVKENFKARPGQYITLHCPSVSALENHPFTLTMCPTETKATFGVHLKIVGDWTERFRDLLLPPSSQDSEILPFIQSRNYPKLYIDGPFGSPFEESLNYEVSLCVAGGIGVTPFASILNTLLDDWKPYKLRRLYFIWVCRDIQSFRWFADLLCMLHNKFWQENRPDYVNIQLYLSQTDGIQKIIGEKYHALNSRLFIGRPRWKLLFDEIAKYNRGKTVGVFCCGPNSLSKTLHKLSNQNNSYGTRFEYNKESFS
# [20] = molecular target: NADPH oxidase 5 (Homo sapiens) (UniProt Q96PH1); experiment: NOX5-dependent H2O2 signal modulators, primary screen, NOX inhibitor project, cell-based, HEK293-NOX5, Amplex Red fluorescence (AID 1161); details: HEK293-NOX5, ionomycin, 45 min, higher = more signal
# Sequence of NADPH oxidase 5 (Homo sapiens) (Q96PH1 whole entry, looked up): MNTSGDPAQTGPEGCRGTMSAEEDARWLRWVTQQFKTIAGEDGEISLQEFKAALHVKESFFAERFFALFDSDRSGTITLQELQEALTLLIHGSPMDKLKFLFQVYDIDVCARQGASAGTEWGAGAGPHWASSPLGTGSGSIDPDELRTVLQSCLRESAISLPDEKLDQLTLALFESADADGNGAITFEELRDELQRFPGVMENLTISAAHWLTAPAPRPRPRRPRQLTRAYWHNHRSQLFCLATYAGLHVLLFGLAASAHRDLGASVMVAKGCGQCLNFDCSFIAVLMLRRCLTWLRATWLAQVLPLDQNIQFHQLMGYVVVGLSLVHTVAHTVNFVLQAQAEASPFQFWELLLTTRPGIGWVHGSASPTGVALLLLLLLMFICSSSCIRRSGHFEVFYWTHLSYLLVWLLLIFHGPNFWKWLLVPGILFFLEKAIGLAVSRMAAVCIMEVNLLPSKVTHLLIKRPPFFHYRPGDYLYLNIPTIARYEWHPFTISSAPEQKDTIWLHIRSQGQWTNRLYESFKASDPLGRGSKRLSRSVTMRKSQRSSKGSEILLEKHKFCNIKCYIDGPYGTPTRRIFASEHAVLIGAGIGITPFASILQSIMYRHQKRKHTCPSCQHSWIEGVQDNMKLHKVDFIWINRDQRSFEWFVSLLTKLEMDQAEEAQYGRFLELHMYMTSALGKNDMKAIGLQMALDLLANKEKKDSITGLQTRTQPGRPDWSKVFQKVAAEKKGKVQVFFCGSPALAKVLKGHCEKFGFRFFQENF
smiles,measurement,setting,value
COCCOC(=O)N1C(=O)[C@@]2(c3ccccc31)[C@H](c1ccccc1OCCO)N1[C@H](c3ccccc3)[C@H](c3ccccc3)OC(=O)[C@H]1[C@@H]2C(=O)Nc1nc2ccccc2s1,composite z-score,[1],0.212
same,z-score,[2],-3.78 (inactive)
same,z-score,[3],-0.868 (inactive)
same,z-score,[4],-0.0566 (inactive)
same,z-score,[5],2.86 (inactive)
same,composite z-score,[6],1.14
same,composite z-score,[7],0.113
same,composite z-score,Torsin-1A (Homo sapiens) [8],0.421
same,composite z-score,Torsin-1A (Homo sapiens) [9],1.25
same,composite z-score,[10],1.81
same,z-score,[11],1.57 (inactive)
same,composite z-score,[12],0.523
same,z-score,[13],3.27 (inactive)
same,z-score,[14],2.77 (inactive)
same,z-score,[15],1.37 (inactive)
same,z-score,[16],1.84 (inactive)
same,z-score,[17],0.59
same,z-score,[18],1.39 (inactive)
same,z-score,[19],1.41 (inactive)
same,z-score,[20],0.676
C=CCNC(=O)[C@@H]1[C@H]2C(=O)O[C@H](c3ccccc3)[C@H](c3ccccc3)N2[C@H](c2ccc(OCCO)cc2)[C@@]12C(=O)Nc1ccc(C#CCCO)cc12,composite z-score,[1],0.847
same,z-score,[2],-0.625 (inactive)
same,z-score,[3],-0.796 (inactive)
same,z-score,[4],-0.141 (inactive)
same,z-score,[5],-0.118 (inactive)
same,composite z-score,[6],1.6
same,composite z-score,[7],1.15
same,composite z-score,Torsin-1A (Homo sapiens) [8],1.26
same,composite z-score,Torsin-1A (Homo sapiens) [9],1.17
same,composite z-score,[10],1.59
same,z-score,[11],-0.41 (inactive)
same,composite z-score,[12],0.656
same,z-score,[13],7.17 (inactive)
same,z-score,[14],2.11 (inactive)
same,z-score,[15],1.14 (inactive)
same,z-score,[16],0.812 (inactive)
same,z-score,[17],-0.344
same,z-score,[18],1.67 (inactive)
same,z-score,[19],0.442 (inactive)
same,z-score,[20],0.688
C[C@@H]1ON(c2cccc(C(=O)OC(C)(C)C)c2)[C@H](c2ccc(Br)cc2)[C@H]1C(=O)N1C(=O)OC[C@H]1Cc1ccccc1,composite z-score,[1],0.458
same,z-score,[2],-0.242 (inactive)
same,z-score,[3],0.938 (inactive)
same,z-score,[4],1.49 (inactive)
same,z-score,[5],-0.278 (inactive)
same,composite z-score,[6],0.852
same,composite z-score,[7],0.134
same,composite z-score,Torsin-1A (Homo sapiens) [8],0.18
same,composite z-score,Torsin-1A (Homo sapiens) [9],0.389
same,composite z-score,[10],0.937
same,z-score,[11],-0.46 (inactive)
same,composite z-score,[12],0.2
same,z-score,[13],-0.351 (inactive)
same,z-score,[14],0.488 (inactive)
same,z-score,[15],-0.611 (inactive)
same,z-score,[16],0.011 (inactive)
same,z-score,[17],0.217
same,z-score,[18],-1.01 (inactive)
same,z-score,[19],-0.079 (inactive)
same,z-score,[20],-0.0305
CCOC(=O)C[C@H]1[C@H](OC(=O)Cc2ccc3c(c2)OCO3)[C@@H](NC(=O)c2ccc(-c3ccccc3)cc2)c2cc(OCCCO)ccc2N1C(=O)Cc1ccc(OC)cc1,composite z-score,[1],0.267
same,z-score,[2],-0.921 (inactive)
same,z-score,[3],-0.304 (inactive)
same,z-score,[4],6.24 (inactive)
same,z-score,[5],0.0489 (inactive)
same,composite z-score,[6],0.0687
same,composite z-score,[7],-0.0754
same,composite z-score,Torsin-1A (Homo sapiens) [8],0.0816
same,composite z-score,Torsin-1A (Homo sapiens) [9],0.394
same,composite z-score,[10],0.965
same,z-score,[11],2.84 (inactive)
same,composite z-score,[12],0.123
same,z-score,[13],25.4 (active)
same,z-score,[14],11.2 (active)
same,z-score,[15],-0.67 (inactive)
same,z-score,[16],0.464 (inactive)
same,z-score,[17],1.74
same,z-score,[18],-1.35 (inactive)
same,z-score,[19],1.26 (inactive)
same,z-score,[20],2.24
CC(C)C[C@@H]1NC(=O)[C@@H]2C[C@H](C(=O)NCCCCCN)[C@H](c3cccc(OCCO)c3)N2C1=O,composite z-score,[1],0.794
same,z-score,[2],-0.542 (inactive)
same,z-score,[3],-1.64 (inactive)
same,z-score,[4],0.0043 (inactive)
same,z-score,[5],0.442 (inactive)
same,composite z-score,[6],1.05
same,composite z-score,[7],-0.0736
same,composite z-score,Torsin-1A (Homo sapiens) [8],0.941
same,composite z-score,Torsin-1A (Homo sapiens) [9],0.919
same,composite z-score,[10],1.05
same,z-score,[11],1.28 (inactive)
same,composite z-score,[12],0.427
same,z-score,[13],3.07 (inactive)
same,z-score,[14],-0.74 (inactive)
same,z-score,[15],1.1 (inactive)
same,z-score,[16],-2 (inactive)
same,z-score,[17],0.836
same,z-score,[18],1.22 (inactive)
same,z-score,[19],0.74 (inactive)
same,z-score,[20],1.43
CC(C)(C)OC(=O)CC[C@@]1(C(N)=O)N=C(c2ccc(OCCCO)cc2)O[C@@H]1c1ccccc1,composite z-score,[1],0.22
same,z-score,[2],-0.0043 (inactive)
same,z-score,[3],-0.256 (inactive)
same,z-score,[4],1.5 (inactive)
same,z-score,[5],-1.12 (inactive)
same,composite z-score,[6],0.818
same,composite z-score,[7],-0.0533
same,composite z-score,Torsin-1A (Homo sapiens) [8],0.361
same,composite z-score,Torsin-1A (Homo sapiens) [9],1.42
same,composite z-score,[10],-0.954
same,z-score,[11],-0.795 (inactive)
same,composite z-score,[12],0.345
same,z-score,[13],5.46 (inactive)
same,z-score,[14],0.431 (inactive)
same,z-score,[15],0.726 (inactive)
same,z-score,[16],0.299 (inactive)
same,z-score,[17],-0.0683
same,z-score,[18],-0.414 (inactive)
same,z-score,[19],0.492 (inactive)
same,z-score,[20],-0.0961
CCOC(=O)C[C@H]1[C@H](OC(=O)c2cc3ccccc3oc2=O)[C@@H](NC(=O)C2CCCCC2)c2cc(OCCCO)ccc2N1C(=O)c1ccccc1,composite z-score,[1],-0.0359
same,z-score,[2],-3.06 (inactive)
same,z-score,[3],0.838 (inactive)
same,z-score,[4],11 (active)
same,z-score,[5],-1.65 (inactive)
same,composite z-score,[6],0.191
same,composite z-score,[7],-0.0245
same,composite z-score,Torsin-1A (Homo sapiens) [8],0.046
same,composite z-score,Torsin-1A (Homo sapiens) [9],0.159
same,composite z-score,[10],0.705
same,z-score,[11],1.67 (inactive)
same,composite z-score,[12],-0.147
same,z-score,[13],0.388 (inactive)
same,z-score,[14],-0.269 (inactive)
same,z-score,[15],0.342 (inactive)
same,z-score,[16],-1.4 (inactive)
same,z-score,[17],1.18
same,z-score,[18],-0.341 (inactive)
same,z-score,[19],0.609 (inactive)
same,z-score,[20],0.305
COCC(=C=CC[C@@H](O)c1ccccc1OCCO)C[C@@H](O)c1cc(Cl)cc(Cl)c1O,composite z-score,[1],0.539
same,z-score,[2],-1.54 (inactive)
same,z-score,[3],0.112 (inactive)
same,z-score,[4],15.6 (active)
same,z-score,[5],0.789 (inactive)
same,composite z-score,[6],0.394
same,composite z-score,[7],-0.0112
same,composite z-score,Torsin-1A (Homo sapiens) [8],1.66
same,composite z-score,Torsin-1A (Homo sapiens) [9],1.04
same,composite z-score,[10],2.07
same,z-score,[11],-0.397 (inactive)
same,composite z-score,[12],0.086
same,z-score,[13],20.5 (active)
same,z-score,[14],4.9 (inactive)
same,z-score,[15],0.392 (inactive)
same,z-score,[16],0.945 (inactive)
same,z-score,[17],0.35
same,z-score,[18],-0.19 (inactive)
same,z-score,[19],-0.894 (inactive)
same,z-score,[20],-2.07
[N-]=[N+]=NCc1ccccc1[C@@H]1OC(c2ccc(OCCCO)cc2)=N[C@]1(Cc1ccccc1N=[N+]=[N-])C(=O)N1CCOCC1,composite z-score,[1],1.11
same,z-score,[2],-1.61 (inactive)
same,z-score,[3],0.103 (inactive)
same,z-score,[4],1.78 (inactive)
same,z-score,[5],-0.514 (inactive)
same,composite z-score,[6],1.57
same,composite z-score,[7],0.636
same,composite z-score,Torsin-1A (Homo sapiens) [8],0.308
same,composite z-score,Torsin-1A (Homo sapiens) [9],0.898
same,composite z-score,[10],-0.284
same,z-score,[11],-0.66 (inactive)
same,composite z-score,[12],0.628
same,z-score,[13],16.9 (active)
same,z-score,[14],3.7 (inactive)
same,z-score,[15],1.17 (inactive)
same,z-score,[16],1.01 (inactive)
same,z-score,[17],0.37
same,z-score,[18],-1.31 (inactive)
same,z-score,[19],1.23 (inactive)
same,z-score,[20],1.4
